High-throughput results as filed in PubChem BioAssay.
Shown is part of a subset that was picked to be rich in hits.
CBFb-RUNX1 inh: blocks binding between human CBF-beta and RUNX1; Potency, µM (titrated, usually from 59.8 µM), inactives show at the top dose activity, negative = inhibition, actives largely listed as inhibitors; Q01196+Q13951; AID 1477; AlphaScreen CBFb-His/RUNX1-biotin binding, biochemical; 230,000 tested, under 10 active; active means well fitted curve in the direction sought with a large enough effect; inconclusive means small, poorly fitted or top-dose-only effect, or effect the other way, or another doubt; inactive means no such curve, though single readings can be large or run the other way; further: % of control where 0% means no effect
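AlphaScreen proximity signal reports loss of binding between His-tagged CBF-beta and biotin-labelled RUNX1, each at 30 nM. Proteins are pre-associated for 20 minutes, compounds added for 15 minutes, then beads for 90 minutes, all at ambient temperature.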
MBNL1 CUG block: inhibitors of human MBNL1 binding to CUG repeat RNA | Q9NR56 | TR-FRET MBNL1-His/biotin-(CUG)12 binding, 665/545 ratio | Potency, µM (highest dose often 57.5 µM), for the others: at the highest dose activity change, negative = inhibition, most hits filed as inhibitors | 0.036% of 280,000 active | AID 2675; active means well fitted inhibition curve with a large enough effect in the signal ratio, with a control signal flat, not every such curve was filed as active; inconclusive means small, poorly fitted or top-dose-only effect, or effect the other way, or a change in a side signal; inactive means no such curve, though single readings can be large or run the other way; the % refers to the signal ratio; further: potency means the concentration at half of the fitted maximal effect; on the % scale 0 is the no-effect control and ±100 the full control effect
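Compounds (final 92 nM to 58 uM) are added to His-tagged MBNL1 and biotin-(CUG)12, then terbium anti-His antibody and streptavidin-XL665 (5 nM final). After 60 min at room temperature, the 665/545 nm ratio is read.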
ClpP mod: qHTS Assay for Activators of ClpP | purified B. subtilis ClpP, FRET peptide cleavage, 20 min | Potency, µM (doses to about 57.5 µM), inactives show top-dose activity change, negative = active | 1.9% of 340,000 active; active means well fitted falling curve with a large enough effect; inconclusive means small, poorly fitted or top-dose-only effect; inactive means no such curve, though single readings can be large or run the other way; further: potency means the concentration at half of the fitted maximal effect; the source files actives as falling curves though it sought activators and does not explain the sign; nearly all actives have a fitted effect of over 65% in size
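Purified B. subtilis ClpP, 10 microg/mL final in Tris/HCl pH8 with KCl, BSA, glycerol and Tween-20, cleaved an Abz/nitrotyrosine-quenched decapeptide. Fluorescence (ex 320, em 430) was read at 0 and 20 min at room temperature. Delta was normalized to 5.8 microM ADEP and DMSO/no-enzyme controls.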
Rango complex inh: Rango-importin beta binding inhibition; Q14974; Rango CFP/YFP FRET sensor + importin beta, 45 min; Potency, µM (titrated, usually from 92.2 µM), for inactives: top-dose inhibition of complex formation; 0.031% of 340,000 active;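 further: potency means the concentration at half of the fitted maximal effect; 0% = DMSO wells and 100% = buffer wells lacking importin beta; nearly all actives have a fitted effect of over 15% in size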
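FRET biosensor (snurportin 1 IBB flanked by EYFP and cerulean), 50 nM, with compound 5 min, then 0.125 microM importin beta in PBS, 1 mM DTT, 0.02% Tween-20, 0.1% BSA. CFP/YFP ratio read after 45 min at room temperature; pre-read flags interference.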
Rango release inh: inhibitors of RanGTP-induced Rango-importin beta complex dissociation; Biochemical FRET Rango-importin beta, RanGTP-induced dissociation; 0.071% of 340,000 active; O95149+P62826; Potency, µM (titrated, usually from 46.1 µM), for the others: at the highest dose activity change, negative = inhibition; further: potency means the concentration at half of the fitted maximal effect; % of control where 0% means no effect; nearly all actives have a fitted effect of over 45% in size
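FRET read at 45 min, room temperature: inhibitors block the CFP/YFP signal rise when RanGTP (0.6 uM Ran, 2 mM GTP, 0.2 uM RCC1) frees Rango (0.1 uM) from importin beta (0.25 uM). Pre-read after 5 min compound exposure flags interference.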
* hit, by the source's call; ? = inconclusive; · = no result shown; [ ] = another dose, or the depositor's remark. Unless noted, the call rests on the fitted dose curve.

SMILES	CBFb-RUNX1 inh	MBNL1 CUG block	ClpP mod	Rango complex inh	Rango release inh
COc1cc2c(C#N)c(N3CCOCC3)nc(N)c2c(N)n1	-3%	-11%	16µM*	8%	?
CCn1c2ccccc2c2cc(/C=C3/C=Cc4ccccc43)ccc21	·	·	-2%	·	·
O=C(CC1SC(N2CCCCC2)=NC1=O)Nc1ccc(C(=O)NCc2ccccc2)cc1 (stereo unspecified)	·	·	0%	1%	9%
Cc1cc2cc3c(=O)[nH]c(=O)cc-3n(CC(O)C(O)C(O)CO)c2cc1C (stereo unspecified)	·	·	-3%	·	·
Cc1cc(C)c(S(=O)(=O)ON2C(=O)c3ccccc3C2=O)cc1C	-2%	0%	8.9µM*	-2%	3%
COc1cccc(-c2cc(C(=O)Nc3ccncc3)c3ccccc3n2)c1	·	24%	13µM*	1%	-3%
CCCCc1cc(=O)oc2cc(C)cc(OC(C)C(=O)NCC3CCC(C(=O)O)CC3)c12 (stereo unspecified)	·	-7%	5%	0%	1%
O=C(CSc1nccn1-c1ccccc1)c1ccc(Cl)cc1	-17%	-2%	4%	-3%	0%
COc1ccc(Cl)cc1NC(=O)C1CCN(S(=O)(=O)c2ccc(F)cc2)CC1	·	·	-1%	·	·
COCCCn1c(C(=O)N2CC(C)OC(C)C2)cc2c(=O)n3cccc(C)c3nc21 (stereo unspecified)	·	9%	3%	0%	2%
CSc1cccc(NC(=O)c2cc(S(=O)(=O)N3CCCCC3)c[nH]2)c1	·	30%	4%	0%	-6%
O=C(O)c1ccccc1-c1ccccc1C(=O)Nc1cccc(-c2nc3ccccc3o2)c1	10%	6%	·	-1%	17%
CCOc1ccc(/C=C/C(=O)N2CCOCC2)cc1OC	·	17%	?	2%	-3%
Cc1ccc(NC(=O)CSc2nc3ccc(NC(=O)c4ccco4)cc3s2)cc1	·	·	4%	·	·
COc1ccccc1NC(=O)c1ccc(NC(=O)CN2CCCCC2)cc1	·	·	·	5%	-13%
Cc1ccc(NC(=O)CC2SC(=O)N(c3ccccc3)C2=O)cc1 (stereo unspecified)	-13%	7%	28µM*	-7%	-16%
COc1ccc(-c2c(-c3cc(OC)cc(OC)c3)sc3ccc(OC)cc23)cc1	·	·	18µM*	-1%	-9%
Cc1cc(C)c2sc(NC(=O)c3ccc(S(=O)(=O)N4CCOCC4)cc3)nc2c1	·	·	4%	·	·
Cc1ccc(Nc2nc(NCc3ccco3)nc3nccnc23)cc1C	·	·	-1%	·	·
CC1(C)Cc2c(c(N3CCOCC3)nc3sc(C#N)c(N)c23)CS1	6%	4%	28µM*	-5%	6%
COCCNc1nc(NCCOC)c2sc(-c3ccccc3)cc2n1	·	·	-9%	·	·
Cc1cc(=O)oc2cc(OCC(=O)Nc3ccc(N4CCC(C)CC4)cc3)ccc12	·	-7%	-2%	1%	?
CCOc1ccc(CNC(=O)c2cnc3sc(N4CCOCC4)nn3c2=O)cc1OC	·	·	28µM*	·	·
O=C(Nc1ccc(-c2nc3ccccc3[nH]2)cc1)c1ccc(N2C(=O)CCC2=O)cc1	30%	·	22µM*	-4%	3%
CCc1ccc(S(=O)(=O)c2cn(C)c3cc(N4CCN(CC)CC4)c(F)cc3c2=O)cc1	·	·	11µM*	·	·
SMILES	CBFb-RUNX1 inh	MBNL1 CUG block	ClpP mod	Rango complex inh	Rango release inh
COc1ccc(Cn2c(SCc3ccc(C(=O)NCc4ccccc4F)cc3)nc3cccnc32)cc1	·	·	32µM*	·	·
Cc1ccccc1NC(=O)CNc1ccccc1C(=O)NCc1ccco1	-2%	16%	?	5%	6%
CCCCn1c(NS(=O)(=O)c2ccc(C)cc2)c(S(=O)(=O)c2ccccc2)c2nc3ccccc3nc21	2%	-16%	25µM*	?	?
COc1cc2c3nnc(-c4ccccc4)c-3cn(Cc3ccc(F)cc3)c2cc1OC	1%	?	·	?	?
Cc1cccc(C(=O)Nc2ccccc2C(=O)OCC(=O)Nc2ccc(C#N)cc2)c1	0%	38%	16µM*	0%	-4%
Fc1ccc(Sc2ccccc2CNC2=NCCN2)cc1	3%	-17%	1%	4%	10%
Cc1cccc(C(=O)NC2(C(F)(F)F)N=C(c3ccccc3)N(C3CCCCC3)C2=O)c1 (stereo unspecified)	·	·	0%	·	·
O=C(NCc1cccc(F)c1)c1ccc2nc(CCc3ccccc3)oc2c1	·	·	-2%	·	·
O=C1c2cnc3ncnn3c2CC2c3ccccc3CCN12 (stereo unspecified)	23%	·	·	-1%	-10%
O=c1oc2ccccc2cc1-c1nc2c(s1)CCCC2	10%	16%	35µM*	?	?
CC(C)c1nc(N2CCCC2)c(C#N)c2c1CCCC2	16%	8%	28µM*	0%	-1%
Cc1nn2c(C)c(C(=O)N3CCN(c4ccccc4)CC3)cnc2c1-c1ccccc1	·	·	1%	·	·
O=C1C(=O)N(C2CCN(C(=O)c3ccccc3F)CC2)CCN1Cc1ccc(F)cc1	·	·	0%	·	·
O=C(NCCc1ccccc1)c1ccc2nc3cc(Cl)ccc3c(=O)n2c1	·	3%	-13%	?	-23%
Cc1cccc(Cn2cccc2CNS(=O)(=O)c2ccc(C)c(C)c2)c1	·	·	1%	·	·
Clc1ccc(-c2cn3cccnc3n2)cc1Cl	-3%	10%	11µM*	0%	-10%
COc1cccc(-c2cc(C(F)(F)F)nc(NCCc3ccccc3)n2)c1	·	·	28µM*	·	·
COc1ccc(-c2cn3c(C)c(C(=O)NCCN4CCOCC4)sc3n2)cc1	-10%	-21%	22µM*	?	-10%
CCOC(=O)Cc1c(C)c2c(O)cc(O)cc2oc1=O	7%	17%	25µM*	?	?
COc1cccc(NC(=O)Nc2cccn(Cc3ccc(C)cc3)c2=O)c1	2%	6%	3%	-2%	0%
O=C(CSCc1ccc(Cl)c(Cl)c1)Nc1c[nH]c(=O)[nH]c1=O	6%	-2%	13µM*	9%	14%
CCC(C)(C)n1nnnc1CN(Cc1ccco1)Cc1cc2cc3c(cc2[nH]c1=O)OCO3	-9%	-4%	32µM*	?	-13%
Cc1ccccc1OCc1nc(-c2ccc(NC(=O)c3ccco3)cc2)no1	0%	2%	28µM*	?	13%
